High-throughput results (PubChem)
Hits are enriched below; roughly 19% of the tested compounds scored in any of these assays.
DT40 TDP1 CPT – DT40-hTDP1 cell growth loss with CPT; chicken DT40 Tdp1-/-;hTDP1 cells + 20 nM CPT, ATP luminescence, 48 h; Potency, µM (titrated, usually from 46.2 µM), for inactives: at the highest dose activity change, negative = growth inhibition, actives largely listed as inhibitors; AID 686979; 420,000 compounds, 12% hits; note: potency is the fitted concentration of half-maximal effect; nearly all actives have a fitted effect of over 55% in size
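Chicken DT40 Tdp1-/- cells complemented with human TDP1, 400 cells/well, exposed to compounds plus 20 nM camptothecin for at least 48 h at 37 C; viability read as ATP content by CellTiter-Glo luminescence.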
HT1080 IDH1KD tx – HT-1080 IDH1 knockdown cell toxicity (counter line); AID 686971; HT-1080 IDH1 knockdown viability, ATP luminescence, 48 h; Potency, µM (highest dose often 46.1 µM), without a hit: at the highest dose activity, negative = toxicity, most hits filed as cytotoxic; 360,000 compounds, 2% hits;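 note: potency is the fitted concentration of half-maximal effect; 0% = DMSO wells and -100% = cell-free medium wells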
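Assay cells: HT-1080 with IDH1 knockdown, 750 per well, RPMI/5% FBS. Exposure: 48 h at 37 °C following 2 h pre-incubation. Read: CellTiter-Glo luminescence; fitted concentration-response, curve class assigned.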
HT1080-NT tox – kills 2HG-producing HT-1080-NT fibrosarcoma cells | HT-1080-NT fibrosarcoma viability, CellTiter-Glo ATP luminescence, 48 h | Potency, µM (doses to about 46.1 µM), inactives show top-dose activity, negative = less viability, usual class: cytotoxic | 360,000 compounds, 1.6% hits | AID 686970;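 note: NT is the 2HG producing partner of a matched IDH1 knockdown line; potency is the fitted concentration of half-maximal effect; 0% = DMSO-treated cells and -100% = media-only wells without cells; nearly all actives have a fitted effect of over 55% in size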
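Luminescent CellTiter-Glo readout after 48 hours of compound exposure at 37 degrees C defined viability of HT-1080-NT cells. Activity was normalized to DMSO wells and cell-free media wells; concentration-response curves were fitted and assigned curve classes.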
TDP1 cell noCPT – qHTS for Inhibitors of human tyrosyl-DNA phosphodiesterase 1 (TDP1): qHTS in cells in absence of CPT | 420,000 compounds, 15% hits | DT40 Tdp1-/- hTDP1 cells, no CPT, ATP luminescence, 48 h | Potency, µM (highest dose often 46.2 µM), inactives show at the highest dose activity change, negative = growth inhibition, usual class: inhibitors; note: potency is the fitted concentration of half-maximal effect; nearly all actives have a fitted effect of over 55% in size
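Chicken DT40 Tdp1-/- cells stably complemented with human TDP1 were seeded at 400 cells/well with DMSO in place of 20 nM camptothecin. After compound pinning, cells grew at least 48 hr at 37 °C; viability read by CellTiter-Glo luminescence.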
IL-1B inflam inh – blocks inflammasome-driven IL-1 beta release; AID 743279; activity change, % at 57.5 µM; THP-1 LPS/ATP IL-1B secretion, AlphaLISA, 16 h; active compounds read low; 360,000 compounds, 4.7% hits; in the data active = activity change below about -50%; inconclusive = mostly about -30% to -49%
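Secreted IL-1B measured by AlphaLISA bead assay after 16 h compound exposure of THP-1 cells; compounds (final up to 57.5 uM) added 1 h before LPS (250 ng/mL) and ATP (1.25 mM) stimulation; lower signal means less secretion.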
ELG1 repair inh – ELG1-dependent DNA repair inhibition. HEK293T ELG1-luciferase reporter, luminescence, 16 h; DNA damage induced by 5-fluorouridine. Potency, µM (series often up to 46.1 µM), without a hit: top-dose activity change, negative = inhibition, most hits filed as inhibitors. 330,000 compounds, 2.3% hits. AID 504467; note: potency is the fitted concentration of half-maximal effect; nearly all actives have a fitted effect of over 55% in size
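In this reporter screen, reduction of luminescence relative to DMSO vehicle indicated activity. Compounds and 5-fluorouridine were added together to 2,000 cells per well, incubated for 16 hr at 37 °C, then developed with ONE-Glo.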
The depositor's hits bear a star; ? = inconclusive; . = no result given. Unless noted, calls come from the whole dose curve; as a rule, active = well fitted curve in the direction sought with a large enough effect; inconclusive = small, poorly fitted or top-dose-only effect, or another doubt; inactive = no such curve, though single readings can be large; an effect the other way counts as inactive or inconclusive. Unless noted, % is set by controls: 0 for no effect and ±100 for the full control effect.

SMILES	DT40 TDP1 CPT	HT1080 IDH1KD tx	HT1080-NT tox	TDP1 cell noCPT	IL-1B inflam inh	ELG1 repair inh
Fc1ccc(CSc2nc3ccccc3[nH]2)cc1	?	?	-30%	?	-63*	?
O=C(Nc1ccccc1F)N(CCCN1CCOCC1)Cc1cc2cc3c(cc2[nH]c1=O)OCCO3	16µM*	?	-27%	16µM*	?	13%
CCCCCCNC(=O)N1C/C=C\C(c2ccc(OC)cc2)N(Cc2ccc(F)cc2)C(=O)C1 (stereo not drawn)	?	-5%	0%	23µM*	16	4%
CN1CCN(C(=O)C2=NOC3(C2)C(=O)Nc2ccccc23)CC1 (stereo not drawn)	-8%	22%	3%	0%	23	.
CN(Cc1ccco1)S(=O)(=O)c1nnc(NC(=O)c2cccc(Cl)c2)s1	?	-14%	?	?	9	-18%
O=C(Nc1ccc(S(=O)(=O)N2CCOCC2)cc1)c1ccccc1F	-1%	5%	-14%	-16%	-7	0%
CC(Oc1cccnc1[N+](=O)[O-])C(=O)Nc1cccc(Cl)c1 (stereo not drawn)	-18%	0%	4%	?	0	23%
CCC(=O)Nc1ccc(C(=O)N/N=C/c2ccccc2[N+](=O)[O-])cc1	-29%	-25%	-1%	?	-3	-12%
COc1cccc(Cn2cnc(-c3ccccc3OC)c2C2CC2)c1	?	?	?	21µM*	0	.
c1ccc2c(c1)CCc1ccccc1C2=C1CCNCC1	15µM*	-18%	-25%	13µM*	-66*	.
CCO/C(C)=N/n1c2nc3ccccc3nc2c2c(=O)n(C3CCCC3)c(C)nc21	18µM*	11%	8%	15µM*	1	?
COCc1c(C(=O)OC)nnn1-c1ccc(C(F)(F)F)cc1[N+](=O)[O-]	18µM*	16%	18%	-10%	-72*	-7%
Cc1ccc(NC(=O)C(Cc2ccccc2)NS(=O)(=O)c2ccc3c(c2)c(=O)n(C)c(=O)n3C)cc1 (stereo not drawn)	16µM*	.	.	?	.	.
Cc1ccc(N2CC(NC(=O)c3ccco3)CC2=O)cc1 (stereo not drawn)	-4%	.	.	-1%	.	.
CN(C)c1ccc(C=Cc2cnccn2)cc1	-1%	-12%	-16%	?	-12	.
COc1cccc(-c2nc(NCc3cccs3)c3ccccc3n2)c1	?	.	.	-13%	.	.
Cc1ccc(NC(=O)N(Cc2cn(C)c3ccccc23)C2CCCCC2)cc1C	5.8µM*	.	.	5.2µM*	.	.
O=C(NCCc1ccc(F)cc1)C1CCCO1 (stereo not drawn)	6%	12%	7%	22%	-12	-4%
CSc1ncccc1C(=O)Nc1ccc2nc(C)sc2c1	-23%	15%	30%	-2%	-27	?
CN(C)C(=O)c1ccc(NC(=O)c2cccc(-n3cnnn3)c2)cc1	5%	1%	0%	-24%	4	.
Cc1cccc(NC(=S)NCC23C=CC(O2)C2C(=O)N(c4ccc(Cl)cc4)C(=O)C23)c1 (stereo not drawn)	?	-7%	-6%	21µM*	-5	-4%
Cc1c(C(=O)N(Cc2ccccc2)C(C)C)oc2ccc(S(=O)(=O)N3CCOCC3)cc12	?	?	?	-21%	-28	?
COc1ccc(C(=O)Nc2cccc(OC(=O)c3ccc(C)c(C)c3)c2)cc1	-75%	-15%	-24%	23µM*	0	?
